In PubChem BioAssay (Tox21):
Records with an inconclusive call do not appear. Values without a mark were called inactive. The source made the active and inactive calls. Calls follow the shape of the full dose curve.

Experiment: p53 small molecule agonists, cell-based qHTS assay with rat liver microsomes (AID 1963578)
Settings: HCT-116 p53RE-bla, beta-lactamase ratio, 16 h; series mostly up to 66 µM; activation: at the top concentration
Source text: U.S. Tox21 Program National Center for Advancing Translational Sciences [NCATS] Division of Preclinical Innovation [DPI] U.S. Environmental Protection Agency [EPA] National Institutes of Environmental Health Sciences [NIEHS] National Toxicology Program [NTP] U.S. Food and Drug Administration [FDA] Tox21 Assay Overview: p53, a tumor suppressor protein, is activated following cellular insult, including DNA damage and other cellular stresses. The activation of p53 regulates cell fate by inducing DNA repair, cell cycle arrest, apoptosis, or cellular senescence. The activation of p53, therefore, is a good indicator of DNA damage and other cellular stresses. […] The activation of the reporter gene under culture conditions can be detected by fluorescence intensity. This cell line was used to screen the Tox21 10K compound library in the condition of presence of rat liver microsomes and to identify agonists that activate the p53 signaling pathway after in vitro metabolic activation (Ooka et al., Archive of Toxicology 96:1975-1987, 2022).
Tox21 Assay Protocol Summary: The p53RE-bla cells were dispensed at 4,000cells/3ul/well in 1536-well black-clear bottom plates. After the assay plates were incubated at 37 C, 5% CO2 incubator for 5 hours, 23 nL of compounds dissolved in DMSO, positive controls or DMSO only was transferred to the assay plate. Following compound addition, 3 uL of rat liver microsomes (Molecular Toxicology, Boone, NC) at final concentration of 0.5 mg/mL and 1uL of Beta-Nicotinamide adenine dinucleotide 2-phosphate (NADPH) at final concentration of 0.5 mg/mL were transferred to the assay plate. The plates were incubated at 37 C for 16 hours. 1 uL of LiveBLAzer detection mixture was added to each well and the plates were incubated at room temperature in the dark for 2 h.
% is scaled to controls: 0 for no effect and ±100 for the full control effect.

Row | SMILES | activation | Potency
1 | CCCCN=C(N)N=C(N)N | -0.665% [at 30.3 µM] | 
2 | CC(CN1c2ccccc2Sc2ccccc21)N(C)C (stereo not given) |  | inactive
3 | CCCCCCCCCCCCI | -0.0918% | 
4 | COc1cc2c(Nc3ccc(Br)cc3F)ncnc2cc1OCC1CCN(C)CC1 | 0.216% [at 30.3 µM] | 
5 | CC(=O)N[C@@H](CC(C)C)C(=O)O | -2.93% [at 30.3 µM] | 
6 | C[N+](C)(C)CC(O)CCl (stereo not given) | 0.477% | 
7 | NS(=O)(=O)c1ccccc1Cl | -0.3% | 
8 | NC(=O)NNC(N)=O | -2.09% | 
9 | O=C1OC(CN2CCOCC2)CN1/N=C/c1ccc([N+](=O)[O-])o1 (stereo not given) | 1.22% [at 30.3 µM] | 
10 | O=C(O)[C@@H](O)[C@H](O)[C@H](O)[C@@H](O)C(=O)O | -3.1% [at 30.3 µM] | 
11 | CC(C)[C@H]1CC[C@@H](C)CC1=O | -3.35% | 
12 | O=P(O)(OCc1ccccc1)OCc1ccccc1 | 0.112% | 
13 | CCCC(=O)c1ccccc1 | -0.839% | 
14 | CC(=O)OC[C@H]1O[C@@H](OC(C)=O)[C@H](OC(C)=O)[C@@H]1OC(C)=O | -0.629% [at 30.3 µM] | 
15 | CC(C)c1cccc(O)c1 | -4.15% | 
16 | O=C(/C=C/c1ccccc1)OCc1ccccc1 |  | inactive
17 | CCCCN(CCCC)CCCCCCN(CCCC)CCCC | 0.0883% | 
18 | C=CCn1cc[n+](C)c1 | 0.0251% | 
19 | COc1cc(C(=O)NCc2ccc(OCCN(C)C)cc2)cc(OC)c1OC | -1% [at 30.3 µM] | 
20 | O=c1cccc[nH]1 | -0.658% | 

Row | SMILES | activation | Potency
21 | O=C(Nc1ccc([N+](=O)[O-])cc1)Nc1ccc([N+](=O)[O-])cc1 (tested in a mixture with another compound) | -0.0577% [at 30.3 µM] | 
22 | CCC(C)NC(N)=O (stereo not given) | -1.02% | 
23 | CCN(CC)CCN | -0.18% [at 30.3 µM] | 
24 | Clc1nc2ccccc2s1 | 0.0551% | 
25 | COc1cc(C=O)ccc1OC(=O)C(C)C | 1.82% | 
26 | CC(C)(O)C#CC(C)(C)O | -4.4% | 
27 | C[C@@H]1CCC[C@H](C)N1 | -2.64% [at 30.3 µM] | 
28 | O=C1NC(c2ccccc2)(c2ccccc2)C(=O)N1COP(=O)(O)O | 0.773% [at 30.3 µM] | 
29 | CC(C=O)Cc1ccc(C(C)(C)C)cc1 (stereo not given) |  | inactive
30 | CC1=CC(=O)c2ccccc2C1=O |  | inactive
31 | CC(=O)CC(N)=O | -1.41% | 
32 | N=c1nc(N2CCCCC2)cc(N)n1O | 0.134% [at 30.3 µM] | 
33 | O=Cc1ccc([N+](=O)[O-])cc1 | 0.187% | 
34 | C/C=C/C(=O)CCCC | -0.771% | 
35 | CC[C@H]1CN2CCc3cc(OC)c(OC)cc3[C@@H]2C[C@@H]1C[C@H]1NCCc2cc(OC)c(OC)cc21 |  | inactive
36 | CCCCCCCC/C=C\CCCCCCCC(=O)OCCCC | -0.57% [at 13.6 µM] | 
37 | CC(N)CN (stereo not given) | 0.144% | 
38 | CN(C(=O)c1c(O)c2ccccc2n(C)c1=O)c1ccccc1 | -0.663% [at 30.3 µM] | 
39 | c1cnccn1 | 0.0461% | 
40 | C1=Cc2ccccc2C1 | -1.24% | 
